# aSyn 5UTR act = Activators working through SNCA 5'UTR binding (MLPCN) | activity score, % (tested at 7.5 µM), hits read low | AID 1814 | actives 7.1% (n = 300,000) | alpha-synuclein 5'UTR reporter, activators screen; in the data active means activity score below about -60%
# The depositor's hits bear a star. Not all results are given here.
SMILES,aSyn 5UTR act
COc1ccc(-c2csc(Nc3cccc(C)n3)n2)cc1C,-216*
COc1cccc(NC(=O)Nc2ccc3nsnc3c2)c1,-183*
COc1ccc(C2CC(c3ccccc3OC(C)=O)=NN2C(C)=O)cc1 (stereo not given),-79*
CCC(CC)C(=O)Nc1cccc(C(=O)NCCc2ccccc2)c1,-64*
Nc1nc(NC(=O)c2ccccc2)nn1-c1ccccc1,-71*
N/C(=N\OC(=O)c1cccc2ccccc12)c1ccccn1,102
Cc1csc2nc(CSc3nc4ccccc4o3)c(Br)n12,-129*
COCC1CCN(C(=O)c2cc(COc3cc(C)c(Cl)c(C)c3)on2)C1 (stereo not given),-91*
Cc1ccc2oc(C(=O)N3CCCCCC3)c(C)c2c1,-78*
Cc1ccc(Nc2ccc(C(=O)O)cc2N)cc1,-107*
CCOc1ccccc1NC(=O)c1cc2ccccc2oc1=O,-95*
CC(Cc1cccs1)NC(=O)Nc1ccc(Cl)cc1 (stereo not given),-221*
O=C(CCCc1ccccc1)N1CCN(C2CCCCC2)CC1,-115*
Cc1onc(-c2ccccc2Cl)c1C(=O)N1CCN(c2cccc(Cl)c2)CC1,67
O=C(c1cc(COc2c(F)cccc2F)on1)N1CCCCCC1,-99*
CCOC(=O)N1CCN(C(=O)CSCC(=O)Nc2nc(-c3ccc(C)cc3)cs2)CC1,-85*
CCCCSc1nnc(-c2c[nH]c3ccccc23)n1C,-135*
O=C1c2ccccc2C(=O)c2c1oc(C(F)(F)F)c2C(=O)c1ccccc1,101
CCCCCCCCCn1ccc(=N)cc1,82
Cc1ccc(C)c(OCC(=O)Nc2cc(C)on2)c1,-80*
COC(=O)c1ccc(OCc2cc(=O)n3ccsc3n2)cc1,-134*
Cc1cccc(OCC(=O)NC(C)C(=O)N/N=C/c2c(OCc3ccccc3)ccc3ccccc23)c1 (stereo not given),-138*
Cc1ccc(NC(=O)c2ccc3c(c2)CCN3S(C)(=O)=O)cc1C,-112*
COc1cccc(NC(=O)NC2(C(F)(F)F)Oc3ccccc3O2)c1,-77*
O=C(Nc1ccc(NC(=O)C2CC2)nc1)c1cccc(F)c1,-161*
SMILES,aSyn 5UTR act
CN(C(=O)C1CCOC1)c1nnc(-c2ccccn2)s1 (stereo not given),-67*
Cc1c(Cl)cccc1N=c1c([N+](=O)[O-])nn(-c2ccccc2)n1O,-141*
CC1(C)CCC(=O)N2CC[C@H]3C[C@H](OC(=O)Nc4ccccc4)C[C@@H]1[C@H]32,-116*
CNC(=O)c1ccsc1NC(=O)c1sc2ccccc2c1Cl,-168*
CC(=O)c1ccc(-c2nc3ccccc3n2C)o1,-143*
CCn1c(SCC(=O)Nc2ccc(C)cc2)nc(O)cc1=O,-71*
Nc1nc2ccc(OC(F)(F)F)cc2s1,-74*
CC(=O)c1ccc(N2CCN(C(=O)c3ccco3)CC2)c(F)c1,-98*
CCOc1ccc(NC(=O)n2ncc3c(C)cccc32)cc1,-179*
COc1ccc(C(=O)Nc2ccc(C3CC3(Cl)Cl)cc2)cc1 (stereo not given),-95*
CCOc1ccccc1NC(=O)C(OC(=O)c1ccc(O)cc1)c1ccccc1 (stereo not given),-62*
COc1ccc(/C=C2/SC(=S)N(CCC(=O)O)C2=O)cc1,98
c1ccc(-n2ncc3c(NCc4ccco4)ncnc32)cc1,-252*
O=c1sc(Nc2ccccc2)nc2ccsc12,-111*
O=C(CCS(=O)(=O)c1cccs1)NC1CCCCCC1,-139*
COc1ccc(-n2nc([N+](=O)[O-])c(=NCCC3=CCCCC3)n2O)cc1,-82*
Oc1c(Br)cc(Br)cc1/C=N/Nc1ccc(Cl)nn1,97
COc1ccc(NCc2nc3ccccc3n2CCOc2ccc(C)cc2)cc1,-114*
N/C(=N\O)c1ccc(NC(=O)c2cccs2)cc1,-81*
COc1ccccc1NC(=O)C(=O)Nc1ccccn1,-167*
CC1=NN(C(N)=S)C(=O)C1N=Nc1cccc(C)c1 (stereo not given),-75*
Cc1ccc2nc(N/N=C/c3ccco3)cc(C)c2c1,-186*
O=C1CC(c2ccco2)CC(O)=C1C=Nc1cc(Cl)ccc1O (stereo not given),-143*
O=C1N=C(N2CCCCC2)SC1=C1CCCCC1,-89*
c1ccc(-c2noc(C34CC5CC(CC(C5)C3)C4)n2)nc1,-209*
SMILES,aSyn 5UTR act
O=C(c1ccccc1)c1ccc2nc(-c3ccc(NC(=O)c4ccccc4Br)cc3)[nH]c2c1,75
O=C(N/N=C/c1ccccc1Cl)c1n[nH]c2c1CCCC2,83
Cc1ccc(OCc2nc(-c3ccccc3)no2)c(C)c1,-212*
c1ccc(Nc2ncnc3c2oc2ccccc23)cc1,-139*
CCCN=C(C)C1=C(O)c2ccccc2C1=O,-94*
CCc1nn2cc(-c3ccccc3)nc2s1,80
Oc1ccc(-c2nc3ccccc3s2)c(O)c1,-145*
CC(C)c1ccc(OCc2ccc(C(=O)N(C)C)o2)cc1,-171*
CC(C)(C)C(=O)N1CCN(c2nc3ccc(Br)cc3s2)CC1,-164*
N/C(=N\C(=S)Nc1ccccc1)c1ccccc1,-170*
Cc1cc2oc(=O)cc(CN3CCC(C)CC3)c2cc1C,-82*
O=C(Nc1ccc2c(c1)OCO2)N1CCCC1,-88*
CCN(CC)S(=O)(=O)c1cc(C(=O)Nc2ccc(Cl)cn2)ccc1C,-118*
O=C(CSc1nnc(-c2ccccc2)o1)Nc1ccccc1F,74
O=C(COc1ccccc1Cl)Nc1ccc2c(c1)OCCO2,-151*
CCCCC(=O)Nc1ccc2c(c1)nc1n2CCOC1,-77*
CC(C)(C)c1ccc(SCCc2cccnc2)cc1,-123*
Cc1cccc(/C(N)=N/OC(=O)c2ccco2)c1,-109*
O=c1oc2ccccc2nc1/C=C(O)/C=C/c1ccc(F)cc1,-88*
O=C(Nc1ccccc1)c1ccc2c(c1)OCCO2,-87*
CC(=O)Nc1ccc(Nc2nc(-c3cc4ccccc4oc3=O)cs2)cc1,-449*
COc1ccc(N(/N=C2\Sc3ccccc3C2=O)C(C)=O)cc1,-143*
O=C(O)c1ccccc1OCc1nc2ccccc2s1,-146*
CC(=O)c1ccc2noc(-c3cccc(C)c3)c2c1,-99*
c1ccc2c(c1)CCN(c1nc3cc4c(cc3s1)OCCO4)C2,75
SMILES,aSyn 5UTR act
CN(C)CCCN(C(=O)c1ccco1)c1nc(-c2ccc(Cl)cc2)cs1,-75*
COc1cc(Cl)c(C)cc1NC(=O)c1ccc2c(c1)OCO2,-84*
CCOC(=O)c1sc(Nc2ccccc2)nc1C,-96*
N/C(=N\OC(=O)c1cc(Cl)ccc1Cl)c1cccnc1,-131*
CSc1ccccc1NC(=O)c1cc(CC(C)C)on1,-178*
CCSc1ncnc2c1oc1ccccc12,-64*
CC(=O)c1cccc(NC(=O)CN2C=NS(=O)(=O)c3ccc(C)cc32)c1,-124*
O=C(Nc1ccc2c(c1)CCC2)c1ccc(Cl)nc1,-156*
O=C(Nc1ccc(N2CCCCC2)cc1)c1ccc(F)cc1,-80*
Cc1ccnc(NC(=O)C2CCN(S(=O)(=O)c3ccc(C)c(C)c3)CC2)c1,-81*
Cc1cccc(OCC(=O)N2CCC(c3ccccc3)C2)c1 (stereo not given),-158*

# Bioassay records (PubChem BioAssay)
